PubChem BioAssay AID1347131 (National Center for Advancing Translational Sciences (NCATS), 2019)
Hit rate of the full screen: of about 410,000 compounds, about 2,000 (0.49%) were called active. About 8% were inconclusive and are not listed. The list comes from a sample in which actives are over-represented; it also holds similar structures and randomly drawn compounds. Unmarked numbers belong to inactive results. Calls come from the whole dose curve; tested in HEK293 reporter line.

Test: qHTS Assay for Foot and Mouth Disease Virus Antivirals: Primary Screen against the MLPCN compound library; note: nearly all actives have a fitted effect of over 55% in size
Conditions: FMDV antiviral cell-based qHTS; series mostly up to 57.9 µM; activity, negative = inhibition: at the top concentration
Potency is the fitted concentration of half-maximal effect.

First: CC(C)[C@@H](C(=O)N1CCN(Cc2ccc3c(c2)OCO3)CC1)n1nnc2ccccc2c1=O
Second: Cc1ccc(CSCC(=O)N2CCN(Cc3ccc4c(c3)OCO4)CC2)cc1
The “activity, negative = inhibition” value of the first is lower: -39.5% for the first, -35.9% for the second.

First: Cc1nnc(SCC(=O)N2CCCC2)n1-c1ccc(F)cc1
Second: O=C(CSc1nnc2c(Cl)cc(Cl)cn12)N1CCOCC1
The “activity, negative = inhibition” value of the first is lower: -42.8% for the first, -14.8% for the second.

First: COc1cc(NC(=O)c2noc3c2CCc2ccccc2-3)cc(OC)c1OC
Second: COc1cc(NC(=O)N2CCC3(CC2)Nc2ccccc2-n2cccc23)cc(OC)c1OC
The “activity, negative = inhibition” value of the first is lower: -31.7% for the first, -30.8% for the second.

First: CC(=O)c1ccc(NC(=O)c2cc(S(=O)(=O)N3CCOCC3)ccc2C)cc1
Second: COc1ccc(C(=O)Nc2ccc(C)c(S(=O)(=O)N3CCOCC3)c2)cc1S(=O)(=O)N1CCCC1
The “activity, negative = inhibition” value of the first is lower: -36.2% for the first, -31.5% for the second.

Compared with `O=c1c2cnn(-c3ccccc3)c2ncn1Cc1ccccc1`, `Cc1ccc(/C=C/c2nc3ccccc3c(=O)n2CCc2ccccc2)cc1` is higher in “activity, negative = inhibition” value: -37.6% for the first, -32.9% for the second.

Going from `CCNc1nc2c(c(=O)n(Cc3ccccc3)c(=O)n2C)n1Cc1ccccc1` to `COc1ccc(-c2c3c(=O)n(C)c(=O)n(C)c3c3c(-c4ccccc4)nc4ccccc4n23)cc1`, the “activity, negative = inhibition” value rises from -32.7% to -18%.

Going from `COC(OC)c1ccnc(-c2ccc(OC(=O)c3ccc(F)cc3)cc2)n1` to `CCOc1ccc(CCNC(=O)c2ccc3c(c2)sc2nc(-c4ccc(F)cc4)cn23)cc1OCC`, the “activity, negative = inhibition” value rises from -38.9% to -32.6%.

Compared with `COc1ccccc1-c1noc(-c2ccc(N3CCN(c4ccccc4)CC3)c([N+](=O)[O-])c2)n1`, `CC(C)CC(=O)Nc1ccccc1N1CCN(c2ccccc2)CC1` is higher in “activity, negative = inhibition” value: -38.3% for the first, -32% for the second.

Compared with `COc1cccc2cc(-c3nc(-c4ccccc4F)no3)c(=O)oc12`, `CCOc1ccc(-c2nnc(NC(=O)COc3ccccc3F)o2)cc1` is higher in “activity, negative = inhibition” value: -45.9% for the first, 119% for the second.

Compared with `COc1ccc(C(=O)NNC(=O)c2ccccn2)cc1`, `COc1ccccc1C(=O)Nc1ccc(C(=O)c2ccccc2)cc1` is higher in “activity, negative = inhibition” value: -98.5% for the first, -36.3% for the second.

First: COc1ccc(CN2CCN(Cc3ccc(C(F)(F)F)cc3)CC2)c(OC)c1
Second: COc1ccc(OC)c(S(=O)(=O)Nc2ccc(F)cc2)c1
The “activity, negative = inhibition” value of the first is lower: -30.9% for the first, 125% for the second.

Going from `Cc1cc(OCCOc2cccc3cccnc23)cc(C)c1Cl` to `Cc1ccc(Cl)cc1NC(=O)c1cc2ccccc2cc1O`, the “activity, negative = inhibition” value rises from -34.1% to -20.1%.

Going from `CC1Cc2ccccc2N1c1ncnc(N)c1[N+](=O)[O-]` (stereo unspecified) to `Cc1cc(NC(=O)c2ccc(S(=O)(=O)N3CCc4ccccc43)cc2)no1`, the “activity, negative = inhibition” value falls from -21.1% to -32.7%.

Compared with `COc1cccc(/C=N/NC(=O)c2cc3c(OC)cccc3[nH]2)c1OC`, `COc1cccc(/C=N/Nc2ccc(C(=O)O)cc2)c1O` is lower in “activity, negative = inhibition” value: -38.6% for the first, -103% for the second.

Going from `CN(c1ccc(C(=O)NCc2cccnc2)cc1)S(=O)(=O)c1ccc(Cl)cc1` to `Cc1oc(-c2ccc(Cl)cc2)nc1CN1CCCC(C(=O)NCc2cccnc2)C1` (stereo unspecified), the “activity, negative = inhibition” value rises from -31.9% to -20.1%.

Compared with `O=C(NC1CC1)C1CCN(S(=O)(=O)c2cc([N+](=O)[O-])ccc2Cl)CC1`, `CCOC(=O)C1CCCN(S(=O)(=O)c2cc3c(cc2Cl)NC(=O)CO3)C1` (stereo unspecified) is lower in “activity, negative = inhibition” value: -11.8% for the first, -31% for the second.

Going from `CCn1nc(-c2ccccc2)c2nc3ccccc3nc21` to `Cc1onc(-c2ccccc2)c1C(=O)n1nnc2ccccc21`, the “activity, negative = inhibition” value falls from -34.2% to -36.4%.

Going from `CCc1cccc(C)c1Nc1c(-c2ccccc2)nc2sccn12` to `Cc1ccc(NC(=O)c2cc(-c3cccs3)nc3ccccc23)c(C)c1`, the “activity, negative = inhibition” value falls from -32% to -38.9%.

First: CCCn1c(NC(=O)CCNC(=O)c2ccccc2Cl)nc2ccccc21
Second: CCn1c2ccccc2c2cc(NC(=O)COc3ccc(C)c(C)c3)ccc21
The “activity, negative = inhibition” value of the first is lower: -36% for the first, -31.2% for the second.

First: CCC1CCCCN1CCCCOc1cccc(Cl)c1 (stereo unspecified)
Second: CCCN(CCC)CCCNC(=O)C1CCCN(Cc2nc(-c3ccc(Cl)cc3)oc2C)C1 (stereo unspecified)
The “activity, negative = inhibition” value of the first is lower: -32.7% for the first, -26.9% for the second.

Compared with `COc1ccccc1C(CNC(=O)c1ccc(OCc2c(C)noc2C)cc1)N1CCCC1` (stereo unspecified), `COc1ccccc1N1CCN(c2nc(CNC(=O)c3sc(C)nc3C)nc3ccccc23)CC1` is higher in “activity, negative = inhibition” value: -34.6% for the first, -13.5% for the second.

Compared with `Cc1ccc(C2=Nc3ccccc3NC(c3ccncc3)=N2)cc1`, `Nc1cc(-c2ccc(Br)cc2)nn1S(=O)(=O)c1ccccc1` is lower in “activity, negative = inhibition” value: -31% for the first, -33% for the second.

Compared with `CC(C)NC(=S)NN(c1ccccc1)c1ccccc1`, `Cn1c(=O)cc(SCC(=O)N2CCN(c3ccccc3)CC2)c2ccccc21` is higher in “activity, negative = inhibition” value: -35.6% for the first, -29% for the second.

Compared with `CCOc1ccc(S(=O)(=O)N2CCC(n3c(C)nc4cccnc43)CC2)cc1`, `Cc1cc(S(=O)(=O)N2CCN(c3ccccc3F)CC2)ccc1-n1cnnn1` is higher in “activity, negative = inhibition” value: -46.6% for the first, -37.1% for the second.

Compared with `Cc1nn(-c2cccc(Cl)c2)c2c1C(c1ccncc1)C(C#N)=C(N)O2` (stereo unspecified), `COc1cccc(-n2c(/C=C\c3ccc(Cl)cc3)nc3ccccc3c2=O)c1` is lower in “activity, negative = inhibition” value: -32.2% for the first, -32.4% for the second.

Compared with `CCCOc1ccccc1C(=O)N(Cc1cccc(Br)c1)C1CCS(=O)(=O)C1` (stereo unspecified), `CCSc1ncc(Cl)c(C(=O)N(Cc2ccccc2Cl)C2CCS(=O)(=O)C2)n1` (stereo unspecified) is higher in “activity, negative = inhibition” value: -49.6% for the first, -33.9% for the second.

First: Cc1ccc(C)c(N2CCN(S(=O)(=O)c3cc4c(cc3Cl)NC(=O)CO4)CC2)c1
Second: CC(=O)N1CCc2cc(S(=O)(=O)CCC(=O)N3CCN(c4cc(C)ccc4C)CC3)ccc21
The “activity, negative = inhibition” value of the first is higher: -31.6% for the first, -32.1% for the second.

Going from `CCOC1=C2CN(S(=O)(=O)c3ccc(C)cc3)[C@H](c3ccccc3)C[C@@H]2N(S(=O)(=O)c2ccc(C)cc2)[C@H](c2cccc(C)c2)C1` to `Cc1ccc(S(=O)(=O)N2CCN(C(=O)/C=C/c3ccccc3)CC2)cc1C`, the “activity, negative = inhibition” value rises from -33.1% to -31.7%.

Going from `Cc1cc(Br)cc(C)c1OCC(=O)NNC(=O)c1cccs1` to `Cc1cc(NC(=O)c2ccc3c(c2)OCO3)ccc1NC(=O)c1ccccc1`, the “activity, negative = inhibition” value falls from -38.5% to -94.1%.

Compared with `COc1ccc(C)cc1S(=O)(=O)Nc1ccccc1`, `COc1ccc(C)cc1NC(=O)/C=C/c1ccc(OC)c(S(=O)(=O)N2CCOCC2)c1` is lower in “activity, negative = inhibition” value: 103% for the first, -31.7% for the second.

First: CC1=[N+](C)c2ccc3ccccc3c2C1(C)C
Second: O=C(CSc1nc2ccccc2[nH]1)c1ccc(Cl)s1
The “activity, negative = inhibition” value of the first is lower: -33.1% for the first, 38.3% for the second.

Going from `Cc1ccccc1OCc1nnc(SCC(=O)Nc2c(C)n(C)n(-c3ccccc3)c2=O)n1-c1ccccc1` to `CCc1nnc(NC(=O)CSc2nc(-c3ccccc3)cc(-c3ccc(F)cc3)c2C#N)s1`, the “activity, negative = inhibition” value rises from -43.3% to 135%.

Compared with `NS(=O)(=O)c1ccc(Nc2nc(-c3ccc(O)cc3O)cs2)cc1`, `O=C(CSc1nc2ccccc2c(=O)n1Cc1ccco1)c1ccc(F)cc1` is higher in “activity, negative = inhibition” value: -33% for the first, -32.3% for the second.

Compared with `CN1CCN(NC(=O)Nc2cc(Cl)cc(Cl)c2)CC1`, `Cc1ccc(S(=O)(=O)N2CCN(C(=O)CCCN3C(=O)NC4(CCCC4)C3=O)CC2)cc1C` is higher in “activity, negative = inhibition” value: -36.1% for the first, -33.6% for the second.

Compared with `COc1ccc(CN2CCNC(=O)C2CC(=O)N(C)Cc2ccno2)c(F)c1` (stereo unspecified), `Cc1ccccc1-c1cnc2c(c1)C(=O)N([C@@H](C)CO)C[C@@H](C)[C@H](CN(C)Cc1ccccc1F)O2` is higher in “activity, negative = inhibition” value: -25.3% for the first, -11.7% for the second.

Compared with `CCn1c(N2CCC(C)CC2)nc2c1c(=O)n(C)c(=O)n2C`, `Cn1c(=O)c2c(SCC(=O)N3CCN(c4ccccc4)CC3)nc(C3CC3)nc2n(C)c1=O` is lower in “activity, negative = inhibition” value: -41.6% for the first, -43.8% for the second.

Going from `CCn1c(SCCOc2ccc(Cl)cc2)nnc1-c1cccs1` to `O=C(Nc1ccc2nc(SCCOc3ccccc3)sc2c1)c1ccc2c(c1)OCO2`, the “activity, negative = inhibition” value falls from -32.5% to -33.5%.

Going from `COc1ccc(C(O)(CC(C)C)C(CN2CCOCC2)c2ccccc2)cc1` (stereo unspecified) to `CCC(=O)N1CCc2cc(S(=O)(=O)CCC(=O)N3CCN(c4ccc(C(C)=O)cc4)CC3)ccc21`, the “activity, negative = inhibition” value rises from -37.2% to -30.2%.

First: CC1(Cc2cc(Cl)ccc2C(F)(F)F)C(=O)Nc2c(Cl)cccc21 (stereo unspecified)
Second: COc1ccc2c(Cl)c(C(=O)OCC(=O)c3ccc4c(c3)NC(=O)CO4)sc2c1Cl
The “activity, negative = inhibition” value of the first is lower: -32.7% for the first, -31% for the second.

For `O=C(CCCCCn1c(=O)[nH]c2ccccc2c1=O)N1CCN(Cc2ccc3c(c2)OCO3)CC1`, the Potency was 20 µM (active).
With `CC(=O)c1ccc(NC(=O)c2noc3c2CCC3)cc1` the Potency was 20 µM (active).
With `Cn1ncc(S(=O)(=O)Cc2ccccc2)c(Cl)c1=O` the Potency was 20 µM (active).
For `O=C(Oc1ccc(-c2nc(-c3ccccn3)no2)cc1)c1ccccc1`, the Potency was 14.1 µM (active).
For `COc1ccccc1-c1nc(-c2ccccn2)no1`, the Potency was 14.1 µM (active).
With `COc1cccc(/C=N/Nc2ncnc(N)c2[N+](=O)[O-])c1OC` the Potency was 7.94 µM (active).
In the case of `CCCc1nn2cc(-c3ccc(C)c(C)c3)nc2s1`, the Potency was 14.1 µM (active).
With `CCCCCc1nn2cc(-c3ccccc3)nc2s1` the Potency was 12.6 µM (active).
For `O=C(Nc1ccc2ccccc2c1)c1ccccc1O`, the Potency was 14.1 µM (active).
In the case of `CCc1ccc2oc(-c3cc(N=Cc4cccc(OC)c4O)ccc3O)nc2c1`, the Potency was 20 µM (active).
In the case of `Cc1ccc(C)c(N2CCN(C(=O)CCS(=O)(=O)c3ccc4c(c3)NC(=O)CO4)CC2)c1`, the Potency was 12.6 µM (active).
In the case of `Cn1c(-c2ccccc2)cc2onc(-c3ccccc3)c2c1=O`, the Potency was 8.91 µM (active).
With `COc1cc(NS(=O)(=O)c2ccc(C)cc2C)cc(OC)c1OC` the Potency was 20 µM (active).
With `Cc1cc(O)ccc1Nc1nc(-c2cccs2)cs1` the Potency was 20 µM (active).
In the case of `CSc1ccc(/C=C/c2nc3ccccc3n2S(=O)(=O)c2ccc(F)c(C)c2)cc1`, the Potency was 20 µM (active).
For `Cc1ccc(/C=C/c2nc3ccccc3n2S(=O)(=O)c2cccc(Cl)c2)cc1`, the Potency was 8.91 µM (active).
With `CS(=O)(=O)c1nc(-c2ccc(Br)cc2)cc(-c2ccccc2)c1C#N` the Potency was 25.1 µM (active).
With `COc1ccc(/C=C/C(=O)Nc2ccccc2)cc1S(=O)(=O)N1CCOCC1` the Potency was 12.6 µM (active).
For `Cc1oc(-c2ccc(Cl)cc2)nc1CN1CCCC(C(=O)NCCCN2CCCC2=O)C1` (stereo unspecified), the Potency was 7.94 µM (active).
For `CCOc1ccc(-c2nnc(-c3cccs3)o2)cc1`, the Potency was 15.8 µM (active).
With `O=C(Nc1nc2ccccc2s1)c1ccc2c(c1)OCO2` the Potency was 14.1 µM (active).
With `CCc1nc(SCC(=O)N2CCN(c3ccccc3)CC2)c2oc3ccccc3c2n1` the Potency was 25.1 µM (active).
For `Cc1cc(C(=O)CSc2nc3ccccc3[nH]2)c(C)n1Cc1ccco1`, the Potency was 11.2 µM (active).
